Results from PubChem BioAssay (NCI).
About 83,000 compounds went through this panel and 20% of them were active in at least one assay; those are over-represented in the sample as a whole.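 Treatment: one concentration, 48 hours, 96-well format. Scoring: percent growth, with anything below 10 considered active.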 Values without a mark were called inactive. Calls of active or inactive are those of the source.

Legend:
Experiment in all cases: NCI-60 one-dose screen, 48 h (100 = growth as untreated, 0 = no growth, -100 = all killed)
Settings in all cases: 10 µM unless noted
SK-MEL-2 melanoma = tested on: SK-MEL-2 melanoma
EKVX NSCLC = tested on: EKVX NSCLC
SN12C renal = tested on: SN12C renal
UO-31 renal = tested on: UO-31 renal
TK-10 renal = tested on: TK-10 renal
CAKI-1 renal = tested on: CAKI-1 renal
A498 renal = tested on: A498 renal
CCRF-CEM leukemia = tested on: CCRF-CEM leukemia
MOLT-4 leukemia = tested on: MOLT-4 leukemia
ACHN renal = tested on: ACHN renal

SMILES	growth (SK-MEL-2 melanoma)	growth (EKVX NSCLC)	growth (SN12C renal)	growth (UO-31 renal)	growth (TK-10 renal)	growth (CAKI-1 renal)	growth (A498 renal)	growth (CCRF-CEM leukemia)	growth (MOLT-4 leukemia)	growth (ACHN renal)
CCC(CO)Nc1nc2ccc(Cl)cc2c2ccccc12 (configuration not stated)	84.1%	47.9%	71.1%	39.5%	54.3%	40.9%	-19% (active)	56.5%	–	–
Cc1cc(=O)[nH]c(N=Nc2c(O)[nH]c3ccccc23)n1	103%	111%	102%	84.9%	112%	96.1%	127%	94.6%	109%	–
CNC(=O)c1cc(Oc2cccc3nc(Nc4ccc(F)c(Cl)c4)ccc23)ccn1	90.8%	69.5%	60.4%	68.7%	52.9%	97%	60.4%	60.3%	–	–
COc1ccc(N2CCN(c3nc(-c4cc(OC)c(OC)c(OC)c4)nc4ccccc34)CC2)cc1	93.6%	85%	90.1%	69.9%	113%	84.1%	79.5%	91.3%	–	–
CC1=C([Se]CC(OC(=O)CC[Se]c2ccccc2)C(=O)NCCCCCC(=O)OCc2ccccc2)C(=O)c2ccccc2C1=O (configuration not stated)	47.8%	27.1%	13.4%	15.4%	40.9%	32.2%	71.9%	9.75% (active)	17.1%	–
O=C(c1ccccc1)N1N=C(c2ccccc2)CC1c1nnc2n(Cc3ccccc3)c(=O)c3c4c(sc3n12)CCCC4 (configuration not stated)	77.6%	102%	120%	84.4%	111%	99.3%	114%	–	88.8%	–
O=C(c1ccc(Nc2nccc(NCCCCNc3ccnc4cc(Cl)ccc34)n2)cc1)N1CCCCC1	68.7%	67.5%	67.4%	73.9%	91.5%	86.1%	68%	-11.8% (active)	–	–
Cc1ccc(Cc2cnc(NC(=O)c3ccc4noc(-c5ccccc5)c4c3)s2)cc1	99.7%	79.1%	85.9%	81.9%	109%	78.2%	102%	–	90.2%	–
CC(C)(C)n1cc(-c2ccnc(NCCCNS(=O)(=O)c3ccccc3)c2)c(-c2ccccc2)n1	98.7%	70.7%	78.2%	59%	–	80.9%	39.7%	–	–	97.2%
COc1cccc(Nc2nccc(Nc3ccc4[nH]ncc4c3)n2)c1	-37% (active)	34%	20.2%	-62.1% (active)	–	-30.8% (active)	12.7%	–	-32.4% (active)	-3.17% (active)
O=C(Nc1cccc(Cl)c1)c1cc(N=Nc2ccc([N+](=O)[O-])cc2Cl)ccc1O	-26.6% (active)	70.2%	82.1%	38.7%	–	100%	69.5%	21.3%	–	82.4%
c1ccc2c(c1)nc(CN1CCOCC1)n1cc(N3CCCC3)nc21	106%	87.2%	97.7%	75.1%	–	99.5%	98.7%	–	99%	104%
Cc1occc1-c1n[nH]c(=S)n1N1C(=O)CSC1=S	107%	99.1%	99.2%	77.6%	99%	85.4%	101%	–	99.7%	–
O=[N+]([O-])c1ccc(N2c3ccncc3Sc3ccncc32)cc1	93.8%	88.7%	99%	56.9%	–	87.8%	112%	101%	104%	93.7%
CC(=O)OC1CCC2(C)C(=CC3C4CCC(=O)C4(C)CCC32)C1 (configuration not stated)	93%	109%	96.4%	96.2%	–	101%	154%	–	103%	101%
O=C1/C(=C\c2cccnc2)SC(=S)N1CCc1ccc(O)cc1	66.5%	64.7%	18.4%	37.4%	–	30.5%	85.1%	23.9%	68.6%	29.4%
O=C(Nc1cccc(C(F)(F)F)c1)Nc1cccc(C(F)(F)F)c1	-28.5% (active)	13.8%	2.57% (active)	4.46% (active)	–	16.4%	-18.2% (active)	2.44% (active)	–	5.92% (active)

SMILES	growth (SK-MEL-2 melanoma)	growth (EKVX NSCLC)	growth (SN12C renal)	growth (UO-31 renal)	growth (TK-10 renal)	growth (CAKI-1 renal)	growth (A498 renal)	growth (CCRF-CEM leukemia)	growth (MOLT-4 leukemia)	growth (ACHN renal)
COC(=O)CCC1=C(C)C2=NC1=CC1=NC(=CC3=NC(=Cc4[nH]c(/c(=C(/C)O)c4C)=C2)C(C(C)=O)=C3C)C(C)=C1CCC(=O)OC	102%	99.7%	97.8%	–	123%	98.8%	90.1%	–	–	103%
N#Cc1c(N)nn(C(=O)c2ccc(NC(=O)c3ccccn3)cc2)c1-c1ccc(Cl)cc1	79.3%	49.2%	35%	54.3%	–	26%	51.1%	–	52.9%	12.9%
N#Cc1c(N)nc2c(C#N)c(NC(=O)c3ccccc3)nn2c1-c1ccccc1	101%	71.9%	91.7%	61.3%	–	91%	59.1%	57.2%	74.9%	89.6%
COc1cc(C(=O)/C=C/c2c(-c3ccc(F)cc3)nc3sc(C)cn23)cc(OC)c1OC	144%	17.4%	56.3%	58%	–	32.8%	-1.47% (active)	14.8%	-38.8% (active)	–
CCc1ccccc1-n1c(-c2ccc(Cl)cc2)cc(-c2ccc(Cl)cc2)c(C#N)c1=O	103%	87.5%	92.3%	75.3%	–	90.2%	94.9%	34.4%	31.8%	98.8%
Cn1cc(-c2csc(-c3ccccc3)n2)c2cccnc21	-48.2% [100 µM] (active)	4.11% [100 µM] (active)	-58.2% [100 µM] (active)	-28.7% [100 µM] (active)	–	-32.4% [100 µM] (active)	-82.4% [100 µM] (active)	–	-8.37% [100 µM] (active)	0.882% [100 µM] (active)
Clc1cc(Cl)cc(Nc2ccc3cc(OCCCN4CCOCC4)ccc3n2)c1	63.9%	69.3%	60.1%	26.5%	–	75.3%	51%	12.9%	–	42%
CCCCCCCCCCN(CCCCCCCCCC)CC(=O)c1ccc2cc(Br)c3ccccc3c2c1	101%	83.5%	81.1%	2.3% (active)	–	46.3%	53.2%	–	-39.6% (active)	97.3%
COC(=O)[C@]12CC[C@@H](C)[C@H](C)[C@@H]1C1=CC[C@@H]3[C@@]4(C)C(C=O)=C[C@@](C)(COC(=O)c5ccco5)C4=CC[C@@]3(C)[C@]1(C)CC2	-42.1% (active)	11%	17.1%	–	6.65% (active)	14.3%	22.2%	–	–	-33.9% (active)
O=[N+]([O-])c1ccc(C2CC(c3ccccc3)=Nc3ccccc3S2)cc1 (configuration not stated)	107%	112%	103%	56.4%	–	93.6%	114%	73.2%	–	103%
CCc1c2c(nc3ccc(OC(=O)NCc4ccc(B5OC(C)(C)C(C)(C)O5)cc4)cc13)-c1cc3c(c(=O)n1C2)COC(=O)[C@]3(O)CC	-28% (active)	35.3%	-0.279% (active)	-67.7% (active)	–	-43.3% (active)	-63.1% (active)	19.8%	–	-61.5% (active)
N#C/C(=C\c1ccc(Br)cc1)n1nnc2cc(F)c(F)cc21	29.5%	69.8%	17%	33.9%	–	22.9%	26.8%	–	1.95% (active)	24%
CCN(CC)c1nc(SCC(=O)Nc2nc3ccc(C)cc3s2)nc(-c2ccccc2)c1C#N	92%	81%	94%	68.8%	–	75.4%	81%	–	79.7%	94.8%
C=C(C)[C@@H]1CC[C@]2(C(=O)NC3CCCCC3)CC[C@]3(C)[C@H](CC[C@@H]4[C@@]5(C)CCC(=O)C(C)(C)[C@@H]5CC[C@]43C)[C@@H]12	95%	93.9%	86%	76.1%	–	76.6%	83.3%	–	88%	99.8%
CC(C)C(NC(=O)C1(NC(=O)OCc2ccccc2)CCCC1)C(=O)O (configuration not stated)	107%	110%	102%	81%	–	102%	102%	104%	96%	96.8%
C=CCSc1nc2ccccc2cc1/C=N/O	84.4%	76.6%	89.5%	58.9%	–	75.1%	98%	95.5%	86.7%	87.6%
COC(=O)[C@]12CC[C@@H](C)[C@H](C)[C@@H]1C1=CC[C@@H]3[C@@]4(C)C(C=O)=C[C@@](C)(COC(=O)/C=C/c5ccccc5)[C@@H]4[C@H](O)C[C@@]3(C)[C@]1(C)CC2	-23.5% (active)	26.9%	3.47% (active)	3.64% (active)	–	15%	19.6%	16.4%	–	-14.7% (active)
